# This is a sample that favours compounds with a hit; in the whole collection about 9.9% have one here.
# SW480 rerep: induces DNA re-replication in SW480 colon adenocarcinoma cells | SW480 DNA re-replication, Hoechst DNA content imaging, 48 h | Potency, µM (highest dose often 46.1 µM), for the others: at the highest dose re-replication activation, actives largely listed as activators | hit rate 1.8% among 340,000; further: potency means the concentration at half of the fitted maximal effect; % of control where 0% means no effect; nearly all actives have a fitted effect of over 55% in size
#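 SW480 cells exposed to compounds for 48 hr at 37 C, 5% CO2, then Hoechst-stained 40 min. Nuclear DNA content imaged by fluorescence scanning (405 nm excitation, 500-530 nm emission); re-replication scored as increased high-intensity nuclei.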
# KB-3-1 tox: kills parental KB-3-1 adenocarcinoma cells; hit rate 1.4% among 400,000; AID 1347075; Potency, µM (highest dose often 46.1 µM), usual class: cytotoxic; KB-3-1 viability, CellTiter-Glo ATP luminescence, 72 h; further: potency means the concentration at half of the fitted maximal effect; on the % scale 0 is the no-effect control and ±100 the full control effect; nearly all actives have a fitted effect of over 60% in size
#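 Cytotoxicity in the drug-sensitive parental line KB-3-1 was scored as loss of CellTiter-Glo luminescence following 72 h incubation with compound. Values come from curve fitting of normalized concentration-response data.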
# MCF10A rerep: DNA re-replication induction in MCF 10a cells | MCF 10A DNA re-replication, Hoechst nuclear intensity, 48 h | Potency, µM (top dose mostly 46.1 µM), without a hit: at the highest dose activity, positive = re-replication, actives largely listed as activators | hit rate 2.9% among 350,000; further: potency means the concentration at half of the fitted maximal effect; % of control where 0% means no effect; nearly all actives have a fitted effect of over 50% in size
# IL-1B inflam inh: inflammasome signaling inhibition, IL-1 beta readout | activity change, % at 57.5 µM | AID 743279 | THP-1 LPS/ATP IL-1B secretion, AlphaLISA, 16 h; active compounds read low | hit rate 4.7% among 360,000; in the data active means activity change below about -50%; inconclusive means mostly about -30% to -49%; further: on the % scale 0 is the no-effect control and ±100 the full control effect
#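 THP-1 cells pretreated 1 hr with compounds (up to 57.5 uM final), then stimulated with LPS (250 ng/mL final) plus ATP (1.25 mM final); secreted IL-1B measured by AlphaLISA after 16 hr, decreased signal indicating inhibition.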
# KB-V1 MDR tox: KB-V1 MDR subline cytotoxicity; hit rate 3.4% among 400,000; Potency, µM (highest dose often 46.1 µM), most hits filed as cytotoxic; AID 1347076; KB-V1 MDR cells viability, CellTiter-Glo, 72 h; further: potency means the concentration at half of the fitted maximal effect; on the % scale 0 is the no-effect control and ±100 the full control effect; nearly all actives have a fitted effect of over 60% in size
#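 Potencies derive from concentration-effect curves fitted to normalized luminescence (CellTiter-Glo) of KB-V1 cells treated for 72 h at 37 degrees C in phenol-red-free DMEM containing 10% FBS.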
# The depositor's hits bear a star; i = inactive; ? = inconclusive; · = no result given; [ ] = remark or other dose. Unless noted, the call rests on the fitted dose curve; in most records, active means well fitted curve in the direction sought with a large enough effect; inconclusive means small, poorly fitted or top-dose-only effect, or another doubt; inactive means no such curve, though single readings can be large; an effect the other way counts as inactive or inconclusive.
SMILES,SW480 rerep,KB-3-1 tox,MCF10A rerep,IL-1B inflam inh,KB-V1 MDR tox
O=C(CSc1ccc2ccccc2c1)NC1CCCc2ccccc21 (stereo not given),5%,i,9%,-24,15µM*
COc1ccc(C2(CNC(=O)c3ccc(OC)c([N+](=O)[O-])c3)CCCCC2)cc1OC,-92%,i,2%,-15,2.6µM*
Cc1cc(N2CCOCC2)n2nc(-c3cccc(F)c3)cc2n1,4%,i,?,30,?
O=C(Nc1ccccc1)c1ccc(-n2nncc2-c2ccccc2)cc1,·,i,·,·,i
Cc1cc(C)nc(SCC(=O)c2ccc(O)c(O)c2)n1,-4%,i,-7%,46,i
COc1cccc(CCN2CCC(CNS(=O)(=O)c3cc(-c4cc(C)no4)ccc3OC)CC2)c1,?,?,24%,-12,i
COc1ccc(-c2nn(C)c(=O)c3ccccc23)cc1NC(=O)Cn1nc(C)c2ccccc2c1=O,28%,i,16%,-9,21µM*
O=C(NN1C(=O)/C(=C\c2cccnc2)SC1=S)C(c1ccccc1)c1ccccc1,-4%,i,15µM*,7,i
COc1ccc(CCNc2nc(-c3sc(C)nc3C)cs2)cc1OC,19%,?,?,-56*,i
Nc1c(Cl)ncnc1N/N=C/c1ccncc1,-6%,i,3%,1,i
COc1ccc2c(c1)c(C(=O)N/N=C/c1ccc(Br)cc1)c(C)n2C,10µM*,?,13µM*,-22,?
COc1cc(OC)cc(C(=O)Nc2ccccc2C(=O)NC2CC2)c1,?,?,?,11,6.5µM*
CCOC(=O)C1=C(COC(=O)c2ccco2)NC(=O)NC1CC (stereo not given),-7%,i,2%,24,i
COC(=O)Nc1ccc2c(c1)N(C(=O)CCCl)c1ccccc1S2,?,i,?,-96*,i
O=C(CN1CCN(S(=O)(=O)c2ccc(Cl)cc2)CC1)NC(=O)NC1CCCCC1,1%,?,5%,-17,2.3µM*
C=C1C=C(C(F)F)n2ncc(C(=O)NCCc3ccc(Cl)cc3)c2N1,·,i,·,·,i
Cc1ccccc1NC(=O)CSc1nccn1C,·,?,·,·,i
O=C1c2cccc3cccc(c23)C(=O)N1CCO,·,i,·,-9,i
CS(=O)(=O)c1ccc(CNC(=O)C2(C(F)(F)F)CC(CCCO)CCCO2)cc1 (stereo not given),0%[9.22 µM],5.8µM*,-49%,-4,?
CC(C)N(Cc1cn[nH]c1-c1ccc(-c2ccccc2)cc1)Cc1nccn1C,?,i,?,-74*,i
CCCNC(=O)C1(C)CCN(C(=O)c2ccc3sccc3c2)C1 (stereo not given),·,i,·,11,i
COc1cc(Cl)cc(/C=C/c2ccc3ccccc3n2)c1OC(C)=O,?,i,?,-102*,i
COc1ccc(CN2C(=O)CSCC2(C)C(=O)Nc2c(C)cccc2C)cc1OC (stereo not given),·,i,·,-10,i
COc1ccc(NC(=O)Nc2cccc(OCc3cc(=O)n4cccc(C)c4n3)c2)c(OC)c1,·,i,·,·,i
O=C(c1ccccc1)c1ccc(OCCCN2CCCCC2)cc1,-1%,i,?,-59*,i
SMILES,SW480 rerep,KB-3-1 tox,MCF10A rerep,IL-1B inflam inh,KB-V1 MDR tox
O=C(Oc1ccc(Cl)c2cccnc12)N1CCOCC1,-4%,i,0%,0,i
Cc1ccc(Sc2ncccc2N)cc1,21µM*,i,?,3,i
CCCn1c(SCc2cc(=O)oc3ccc4ccccc4c23)n[nH]c1=O,2%,i,15%,26,i
COc1cc(OC)cc(C(=O)NNC(=S)NC2CC2)c1,-1%,i,0%,-1,i
O=C(Nc1ccccc1N1CCOCC1)C1CCN(S(=O)(=O)c2ccccc2F)CC1,-142%,i,-2%,-1,8.2µM*
Cc1c(CNC(=O)c2nn3c(c2Cl)NC(c2ccccc2)CC3C(F)(F)F)cnn1C (stereo not given),-13%,i,-4%,14,21µM*
CC(=O)c1sc2nc(-c3cccs3)ccc2c1N,?,?,?,-17,?
Cc1ccc(S(=O)(=O)Nc2ccc3ccccc3c2[N+](=O)[O-])cc1,-4%,i,18µM*,25,i
O=C(Nc1nc(-c2ccccc2)ns1)c1cccs1,-3%,i,-6%,-12,i
CCOc1ccc(NC(=O)C(=O)NCCc2csc(-c3ccc(F)cc3)n2)cc1,·,i,·,·,i
COc1ccc(C2=Nn3c(nnc3-c3ccccc3OC)SC2)cc1OCC1CC1,2.3µM*,?,?,·,i
NC(=O)c1cc(N2C(=O)C=CC2=O)ccc1Cl,?,i,18µM*,0,i
CCC(=O)NCCc1nc2cc(NC(=O)c3ccco3)ccc2n1C,-4%,i,2%,5,i
O=C(O)c1cccc(OS(=O)(=O)c2cc(Br)ccc2Br)c1,-9%,i,-1%,10,i
C/C(CC(=O)Nc1cc(C)ccn1)=N\NC(=O)c1cccc(C)c1O,12µM*,?,?,70,?
O=C(CSc1c2c(nc3cc(Cl)ccc13)CCCC2)NCc1ccco1,?,i,?,-66*,?
CCN(CC(=O)Nc1ccc(NC(C)=O)cc1)C(=O)CCCN1C(=O)c2ccccc2C1=O,-4%,i,3%,13,i
COc1cccc(C(C(=O)NCC2CCCO2)N(C(=O)Cn2nnc3ccccc32)c2ccc(NC(C)=O)cc2)c1 (stereo not given),-12%,?,-6%,-63*,i
COc1ccccc1C1CCN(Cc2ccccc2)CC1,-6%,i,?,-9,i
Cc1cc(NC(=O)c2cccn2-c2nnc(N3CCCCC3)s2)ccc1Br,·,i,·,·,i
COc1ccc(C(C(=O)NCCC(C)C)N(CCN2CCOCC2)C(=O)Cn2nnc3ccccc32)c(OC)c1 (stereo not given),-127%,i,5%,5,i
COC(=O)c1cc(NC(=O)Cn2nc(-c3ccccc3)c3c(c2=O)CCCC3)cc(C(=O)OC)c1,·,i,·,·,i
COc1cccc(N2CCN(c3c4c(nc5ncnn35)CCC4)CC2)c1,-1%,23µM*,4%,-14,?
CCS(=O)(=O)c1nc(S(=O)(=O)c2ccc(C)cc2)c(N2CCC3(CC2)OCCO3)s1,16%,i,-1%,-13,i

# Bioassay records (PubChem)
